Experimental data: ChEMBL document CHEMBL1961873, “Compounds: GSK PKIS; Assays: Nanosyn kinase panel” (2012)

Each compound was assayed against T1, Serine/threonine-protein kinase D2 (Homo sapiens) (UniProt Q9BZL6). Settings: at 1 µM.
T1 sequence (whole entry): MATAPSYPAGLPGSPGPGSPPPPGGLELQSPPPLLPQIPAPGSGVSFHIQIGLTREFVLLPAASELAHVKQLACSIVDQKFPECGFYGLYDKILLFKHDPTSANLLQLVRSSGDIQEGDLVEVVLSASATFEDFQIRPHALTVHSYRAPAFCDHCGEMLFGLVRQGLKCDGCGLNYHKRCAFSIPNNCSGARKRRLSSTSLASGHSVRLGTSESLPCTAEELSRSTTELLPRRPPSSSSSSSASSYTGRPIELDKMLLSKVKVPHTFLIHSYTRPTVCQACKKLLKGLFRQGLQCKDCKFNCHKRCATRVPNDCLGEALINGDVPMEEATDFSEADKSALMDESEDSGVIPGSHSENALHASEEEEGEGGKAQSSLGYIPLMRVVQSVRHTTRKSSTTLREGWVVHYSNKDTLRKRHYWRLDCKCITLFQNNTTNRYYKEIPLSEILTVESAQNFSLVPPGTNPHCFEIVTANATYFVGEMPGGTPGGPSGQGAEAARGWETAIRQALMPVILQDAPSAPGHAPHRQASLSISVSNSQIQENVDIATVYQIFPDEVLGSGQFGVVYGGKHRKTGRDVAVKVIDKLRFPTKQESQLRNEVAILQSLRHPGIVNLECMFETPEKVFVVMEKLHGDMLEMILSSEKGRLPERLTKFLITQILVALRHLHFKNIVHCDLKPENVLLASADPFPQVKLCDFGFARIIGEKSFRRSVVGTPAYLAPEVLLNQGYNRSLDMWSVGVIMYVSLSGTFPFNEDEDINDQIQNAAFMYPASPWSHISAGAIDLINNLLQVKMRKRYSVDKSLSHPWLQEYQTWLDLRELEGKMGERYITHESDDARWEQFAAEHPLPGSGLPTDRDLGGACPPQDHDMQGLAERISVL
With NC(=O)Cc1ccccc1Oc1nccc(-c2c(-c3ccc(F)cc3)ncn2C2CCNCC2)n1 the inhibition was 9.53%. For C[C@@H](Oc1cc(-n2cnc3ccc(OC4CCN(C)CC4)cc32)sc1C(N)=O)c1ccccc1Cl, the inhibition was 1.06%. NS(=O)(=O)c1ccc(N/N=C2\C(=O)Nc3ccc(-c4cnco4)cc32)cc1 was tested, and the inhibition was 9.15%. NS(=O)(=O)c1ccc(Nc2cc(-c3ccc(O)c(F)c3)n[nH]2)cc1 was tested, and the inhibition was 2.89%. With CCS(=O)(=O)c1ccc(OC)c(Nc2ncc(-c3ccccc3Cl)o2)c1 the inhibition was 1.98%. For COc1cc(Nc2ncc3c(C)nc(-c4cccc(C(F)(F)F)c4)n3n2)cc(OC)c1OC, the inhibition was 4.32%. Cc1ccc(C(=O)NC2CCC2)cc1-c1ccc(C(=O)NCC2CC2)cc1 gave an inhibition of 2.79%. C[C@@H](Oc1cc(-n2cnc3ccc(OCC4CCN(C)CC4)cc32)sc1C(N)=O)c1ccccc1Cl gave an inhibition of 12.1%. In the case of Fc1ccc(-c2ncn(C3CCNCC3)c2-c2ccnc(Oc3ccc4c(c3)OCO4)n2)cc1, the inhibition is reported as 9.53%. CCS(=O)(=O)c1ccc(OC)c(Nc2ncc(-c3cccc(-c4ccccc4F)c3)o2)c1 gave an inhibition of 1.19%. For CN(c1ccc(NC(=O)Nc2c(Cl)cccc2Cl)cc1)c1ccnc(Nc2cccc(CS(C)(=O)=O)c2)n1, the inhibition was 2%. With O=C(NCC1CC1)c1ccc(-c2cccc(C(=O)NC3CC3)c2)cc1 the inhibition was 2.14%. COc1ccc2cc(-c3c(-c4ccncc4)nc(-c4ccc(S(C)(=O)=O)cc4C)n3C)ccc2c1 gave an inhibition of 4.27%. Compound NC(=O)c1ccc(Oc2nccc(-c3c(-c4ccc(F)cc4)ncn3C3CCNCC3)n2)cc1 has an inhibition of 3.14%. In the case of Nc1nccc(-c2c(-c3ccc(F)cc3)ncn2C2CCC(O)CC2)n1 (stereo not drawn), the inhibition is reported as 23.3%. COc1cc2ncn(-c3cc(OCCc4ccccc4)c(C(N)=O)s3)c2cc1OC showed an inhibition of 4.84%. In the case of Cc1ccc(NC(=O)c2ccoc2)cc1-c1ccc(C(=O)NCC2CC2)cc1, the inhibition is reported as 3.55%. COc1cc(Nc2ncc(-c3ccccc3)o2)cc(OC)c1OC was tested, and the inhibition was -0.05%. Compound O=C(Nc1n[nH]c2nc(-c3ccc(O)cc3)c(Br)cc12)C1CC1 has an inhibition of 5.92%. Compound CCc1nccc2c1nc(-c1nonc1N)n2CC has an inhibition of 3.17%. Compound COc1ccc(C2=C(N3CCc4ccccc43)C(=O)NC2=O)cc1 has an inhibition of 7.9%. COc1ccc(-c2ccc3c(NC(=O)C4CC4)n[nH]c3n2)cc1 was tested, and the inhibition was 1.69%. COc1cc2ncn(-c3cc(OCc4ccccc4C(F)(F)F)c(C(C)=O)s3)c2cc1OC showed an inhibition of 2.55%. Fc1ccc(-c2ncn(C3CCNCC3)c2-c2ccnc(Oc3ccc(Oc4ccccc4)cc3)n2)cc1 was tested, and the inhibition was 5.64%. Work on COc1cc2ncn(-c3cc(OCc4cccs4)c(C(N)=O)s3)c2cc1OC yielded an inhibition of -0.96%. Work on O=C(Nc1ccc(Oc2ccc3[nH]c(NC(=O)c4ccccc4)nc3c2)cc1)Nc1cc(C(F)(F)F)ccc1F yielded an inhibition of 4.25%. Fc1ccc(-c2nc3n(c2-c2ccncc2)CCS3)cc1 showed an inhibition of 3.85%. With Fc1ccc(-c2ncn(C3CCNCC3)c2-c2ccnc(Oc3ccc(F)c(F)c3)n2)cc1 the inhibition was 3.98%. COc1cccc(/C=N/Nc2ncnc3c2cnn3-c2cccc(OC)c2)c1 gave an inhibition of 1.36%. C/C(Nc1ccc(S(N)(=O)=O)cc1)=C1/C(=O)Nc2ccccc21 gave an inhibition of 11.3%. With NS(=O)(=O)c1ccc(N/N=C2\C(=O)Nc3ccc(C(=O)NCCCn4ccnc4)cc32)cc1 the inhibition was 22.3%. CN(C)CCOc1ccc(-c2cc(-c3ccc4c(c3)CCC4=NO)c(-c3ccncc3)o2)cc1 showed an inhibition of 1.9%. COc1ccc2cc(-c3c(-c4ccncc4)nc(-c4ccc([S+](C)[O-])cc4C)n3C)ccc2c1 (stereo not drawn) showed an inhibition of 0.1%. FC(F)(F)c1cccc(Nc2nccc(-c3cnn4nc(-c5ccccc5)ccc34)n2)c1 gave an inhibition of 1.49%.

What follows are compounds tested against T2, Serine/threonine-protein kinase D3 (Homo sapiens) (UniProt O94806). Settings: at 0.1 µM.
T2 sequence (whole entry): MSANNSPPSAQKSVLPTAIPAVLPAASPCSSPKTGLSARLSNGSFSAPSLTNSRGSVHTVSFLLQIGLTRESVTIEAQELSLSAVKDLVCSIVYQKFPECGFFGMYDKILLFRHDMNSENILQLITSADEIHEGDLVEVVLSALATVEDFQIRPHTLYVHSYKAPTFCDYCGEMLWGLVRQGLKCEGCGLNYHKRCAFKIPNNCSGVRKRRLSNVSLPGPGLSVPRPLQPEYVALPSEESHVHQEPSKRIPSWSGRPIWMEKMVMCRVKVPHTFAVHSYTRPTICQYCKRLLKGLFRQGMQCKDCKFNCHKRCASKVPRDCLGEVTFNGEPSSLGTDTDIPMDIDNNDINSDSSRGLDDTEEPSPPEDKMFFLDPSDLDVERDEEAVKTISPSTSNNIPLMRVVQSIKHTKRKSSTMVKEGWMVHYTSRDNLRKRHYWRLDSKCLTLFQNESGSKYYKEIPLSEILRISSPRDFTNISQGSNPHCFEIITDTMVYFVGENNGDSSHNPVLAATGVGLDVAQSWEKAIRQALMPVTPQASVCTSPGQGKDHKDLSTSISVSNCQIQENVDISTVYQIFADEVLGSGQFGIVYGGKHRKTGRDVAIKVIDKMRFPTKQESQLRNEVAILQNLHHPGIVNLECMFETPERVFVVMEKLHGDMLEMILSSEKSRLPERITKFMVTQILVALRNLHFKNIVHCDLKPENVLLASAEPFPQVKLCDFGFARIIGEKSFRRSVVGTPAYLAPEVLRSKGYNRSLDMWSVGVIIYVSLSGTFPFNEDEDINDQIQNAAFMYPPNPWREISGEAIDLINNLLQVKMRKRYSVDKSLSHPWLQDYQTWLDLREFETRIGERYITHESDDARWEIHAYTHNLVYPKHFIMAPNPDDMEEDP
Compound NC(=O)Cc1ccccc1Oc1nccc(-c2c(-c3ccc(F)cc3)ncn2C2CCNCC2)n1 has an inhibition of 3.95%. C[C@@H](Oc1cc(-n2cnc3ccc(OC4CCN(C)CC4)cc32)sc1C(N)=O)c1ccccc1Cl gave an inhibition of 0.8%. For NS(=O)(=O)c1ccc(N/N=C2\C(=O)Nc3ccc(-c4cnco4)cc32)cc1, the inhibition was -1.69%. In the case of NS(=O)(=O)c1ccc(Nc2cc(-c3ccc(O)c(F)c3)n[nH]2)cc1, the inhibition is reported as -2.85%. Compound CCS(=O)(=O)c1ccc(OC)c(Nc2ncc(-c3ccccc3Cl)o2)c1 has an inhibition of 0.34%. Compound COc1cc(Nc2ncc3c(C)nc(-c4cccc(C(F)(F)F)c4)n3n2)cc(OC)c1OC has an inhibition of 2.48%. For Cc1ccc(C(=O)NC2CCC2)cc1-c1ccc(C(=O)NCC2CC2)cc1, the inhibition was 2.86%. In the case of C[C@@H](Oc1cc(-n2cnc3ccc(OCC4CCN(C)CC4)cc32)sc1C(N)=O)c1ccccc1Cl, the inhibition is reported as 5.81%. Compound Fc1ccc(-c2ncn(C3CCNCC3)c2-c2ccnc(Oc3ccc4c(c3)OCO4)n2)cc1 has an inhibition of 5.01%. CCS(=O)(=O)c1ccc(OC)c(Nc2ncc(-c3cccc(-c4ccccc4F)c3)o2)c1 gave an inhibition of 1.19%. With CN(c1ccc(NC(=O)Nc2c(Cl)cccc2Cl)cc1)c1ccnc(Nc2cccc(CS(C)(=O)=O)c2)n1 the inhibition was 1.3%. O=C(NCC1CC1)c1ccc(-c2cccc(C(=O)NC3CC3)c2)cc1 was tested, and the inhibition was 2.87%. With COc1ccc2cc(-c3c(-c4ccncc4)nc(-c4ccc(S(C)(=O)=O)cc4C)n3C)ccc2c1 the inhibition was 3.99%. NC(=O)c1ccc(Oc2nccc(-c3c(-c4ccc(F)cc4)ncn3C3CCNCC3)n2)cc1 gave an inhibition of 4.58%. Nc1nccc(-c2c(-c3ccc(F)cc3)ncn2C2CCC(O)CC2)n1 (stereo not drawn) showed an inhibition of -0.31%. With COc1cc2ncn(-c3cc(OCCc4ccccc4)c(C(N)=O)s3)c2cc1OC the inhibition was 3.76%. Cc1ccc(NC(=O)c2ccoc2)cc1-c1ccc(C(=O)NCC2CC2)cc1 was tested, and the inhibition was 2.92%. With COc1cc(Nc2ncc(-c3ccccc3)o2)cc(OC)c1OC the inhibition was -1.81%. Compound O=C(Nc1n[nH]c2nc(-c3ccc(O)cc3)c(Br)cc12)C1CC1 has an inhibition of 5.64%. With CCc1nccc2c1nc(-c1nonc1N)n2CC the inhibition was 1.43%. For COc1ccc(C2=C(N3CCc4ccccc43)C(=O)NC2=O)cc1, the inhibition was 4.84%. With COc1ccc(-c2ccc3c(NC(=O)C4CC4)n[nH]c3n2)cc1 the inhibition was 1.45%. COc1cc2ncn(-c3cc(OCc4ccccc4C(F)(F)F)c(C(C)=O)s3)c2cc1OC showed an inhibition of 2.93%. Work on Fc1ccc(-c2ncn(C3CCNCC3)c2-c2ccnc(Oc3ccc(Oc4ccccc4)cc3)n2)cc1 yielded an inhibition of 5.21%. Compound COc1cc2ncn(-c3cc(OCc4cccs4)c(C(N)=O)s3)c2cc1OC has an inhibition of -1.14%. O=C(Nc1ccc(Oc2ccc3[nH]c(NC(=O)c4ccccc4)nc3c2)cc1)Nc1cc(C(F)(F)F)ccc1F showed an inhibition of 3.06%. Work on Fc1ccc(-c2nc3n(c2-c2ccncc2)CCS3)cc1 yielded an inhibition of 1.34%. Fc1ccc(-c2ncn(C3CCNCC3)c2-c2ccnc(Oc3ccc(F)c(F)c3)n2)cc1 gave an inhibition of 1.09%. With COc1cccc(/C=N/Nc2ncnc3c2cnn3-c2cccc(OC)c2)c1 the inhibition was 3.64%. C/C(Nc1ccc(S(N)(=O)=O)cc1)=C1/C(=O)Nc2ccccc21 gave an inhibition of -0.08%. NS(=O)(=O)c1ccc(N/N=C2\C(=O)Nc3ccc(C(=O)NCCCn4ccnc4)cc32)cc1 showed an inhibition of 5.36%. For CN(C)CCOc1ccc(-c2cc(-c3ccc4c(c3)CCC4=NO)c(-c3ccncc3)o2)cc1, the inhibition was -0.84%. With COc1ccc2cc(-c3c(-c4ccncc4)nc(-c4ccc([S+](C)[O-])cc4C)n3C)ccc2c1 (stereo not drawn) the inhibition was -0.55%. FC(F)(F)c1cccc(Nc2nccc(-c3cnn4nc(-c5ccccc5)ccc34)n2)c1 gave an inhibition of 1.55%.
